Measurements taken from PubChem BioAssay AID1942 (Johns Hopkins Ion Channel Center, 2009).
Hit rate of the full screen: of about 2,400 compounds, about 580 (24%) were called active. The list is a sample of the results. Values without a mark were called inactive.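 Rule for the calls: active = activity change at or above the mean plus 3 SD of buffer wells without dofetilide, per plate; inactive = the rest.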

What follows are molecules tested against Potassium voltage-gated channel subfamily KQT member 2 (Rattus norvegicus) (UniProt O88943) (assay: KCNQ2 potentiation in CHO cells – cell-based, FluxOR thallium flux, counter-screen for hERG block protector project, confirmation (AID 1942;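 note: normalized value minus buffer-control mean plus three SD of buffer wells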)). Conditions: FluxOR thallium flux fluorescence, at 10 µM, hits give high values.
Chain of Potassium voltage-gated channel subfamily KQT member 2 (Rattus norvegicus) (O88943 whole entry, looked up): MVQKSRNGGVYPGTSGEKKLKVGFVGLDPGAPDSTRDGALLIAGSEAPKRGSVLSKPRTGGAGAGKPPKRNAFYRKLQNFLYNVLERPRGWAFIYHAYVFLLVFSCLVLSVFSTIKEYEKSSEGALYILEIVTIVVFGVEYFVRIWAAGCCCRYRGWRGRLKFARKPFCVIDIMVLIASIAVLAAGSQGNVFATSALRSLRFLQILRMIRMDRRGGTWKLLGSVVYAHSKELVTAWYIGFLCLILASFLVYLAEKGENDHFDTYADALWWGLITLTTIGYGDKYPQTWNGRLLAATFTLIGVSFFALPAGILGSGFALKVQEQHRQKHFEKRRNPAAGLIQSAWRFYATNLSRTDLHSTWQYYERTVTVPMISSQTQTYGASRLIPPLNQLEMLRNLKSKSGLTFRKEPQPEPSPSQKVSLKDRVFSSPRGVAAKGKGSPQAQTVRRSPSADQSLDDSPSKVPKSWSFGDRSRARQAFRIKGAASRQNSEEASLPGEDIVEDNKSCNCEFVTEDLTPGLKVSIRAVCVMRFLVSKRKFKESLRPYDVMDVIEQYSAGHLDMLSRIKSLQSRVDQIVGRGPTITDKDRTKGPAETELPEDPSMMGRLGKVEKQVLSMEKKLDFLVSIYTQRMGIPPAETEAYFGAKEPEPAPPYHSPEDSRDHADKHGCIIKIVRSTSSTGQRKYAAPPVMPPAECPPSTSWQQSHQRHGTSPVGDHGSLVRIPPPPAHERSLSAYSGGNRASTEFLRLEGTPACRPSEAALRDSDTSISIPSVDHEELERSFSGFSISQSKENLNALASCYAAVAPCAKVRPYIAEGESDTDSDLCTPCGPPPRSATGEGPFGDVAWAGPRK
`COc1ccc(NC(=O)CSCC(=O)Oc2c(OC)cccc2OC)cc1` showed an activity change, less the hit threshold of -22.1%.
In the case of `C=CCNC(=S)Nc1sc2c(c1C(=O)OCC)CC(C(C)C)OC2` (stereo unspecified), the activity change, less the hit threshold is reported as 16.9% (active).
Molecule `CC(=O)NCCC(=O)N(C)CC1CCN(CCc2cccc(C(F)(F)F)c2)CC1` has an activity change, less the hit threshold of -13.4%.
Molecule `CN1CCN(c2ccc(NC(=O)c3ccc(Br)o3)cc2)CC1` has an activity change, less the hit threshold of -6.3%.
`COc1cc(OC)cc(C(=O)NC(=S)N(Cc2ccccc2)C(C)C)c1` was tested, and the activity change, less the hit threshold was 31.3% (active).
`Cc1c(Cl)c([N+](=O)[O-])nn1CC(=O)NCC(C)C` gave an activity change, less the hit threshold of -16.4%.
With `O=C(Nc1ccc(N2CCN(C(=O)c3ccc(Cl)cc3)CC2)cc1)c1ccc([N+](=O)[O-])o1` the activity change, less the hit threshold was -6.1%.
For `Cc1[nH]c(=O)[nH]c(=O)c1S(=O)(=O)N1CCC(C(=O)NC(C)c2ccccc2)CC1` (stereo unspecified), the activity change, less the hit threshold was -19.6%.
Molecule `COc1ccc(-n2c(SCC#N)nnc2-c2cccnc2)cc1` has an activity change, less the hit threshold of -24.2%.
With `CCCCOC(=S)NC(=O)c1sc2ccccc2c1Cl` the activity change, less the hit threshold was 71.2% (active).
Work on `Cc1ccc(C)c(N2CCN(S(=O)(=O)c3ccc(-c4ccc(=O)[nH]n4)o3)CC2)c1` yielded an activity change, less the hit threshold of -14.6%.
With `O=C(O)c1ccccc1NC(=O)C1CCN(S(=O)(=O)c2cccc3nsnc23)CC1` the activity change, less the hit threshold was -7%.
Work on `CCOC(=O)c1cc2c(nc1NC(=S)NCc1ccccc1)CCCC2` yielded an activity change, less the hit threshold of -13.9%.
Work on `Cc1ccc(C(C)C)cc1OCC(=O)Nc1ccc(N2CCCCC2)cc1` yielded an activity change, less the hit threshold of -13.5%.
In the case of `Oc1c(N=NC(=S)Nc2ccccc2F)c2ccccc2n1Cc1ccc(F)cc1`, the activity change, less the hit threshold is reported as 2.8% (active).
In the case of `O=C(N/N=C/c1ccc(-c2ccccc2)o1)c1ccccc1O`, the activity change, less the hit threshold is reported as -5.7%.
Work on `O=C(CCSc1ccc(Br)cc1)c1ccc(O)cc1` yielded an activity change, less the hit threshold of -15%.
`CC(=O)NCCc1nc2cc(NC(=O)c3ccc(Cl)cc3)ccc2n1C` was tested, and the activity change, less the hit threshold was -14.1%.
With `S=c1[nH]nc(-c2ccccn2)n1/N=C/c1ccc(-c2ccccc2Br)o1` the activity change, less the hit threshold was -12.9%.
With `CC(C)n1c(=S)[nH]c2scc(-c3cccs3)c2c1=O` the activity change, less the hit threshold was 97.6% (active).
`CCN1C(=O)/C(=C/c2ccc(C)s2)NC1=S` was tested, and the activity change, less the hit threshold was 36.1% (active).
In the case of `CC(C)N(Cc1ccccc1)C(=S)NC(=O)C1(C)CC1(Cl)Cl` (stereo unspecified), the activity change, less the hit threshold is reported as 32.4% (active).
Molecule `O=C1C2CC=CCC2C(=O)N1c1ccc(Cc2ccncc2)cc1` (stereo unspecified) has an activity change, less the hit threshold of -5.4%.
Work on `Cc1cccc(OCC(=O)NCc2nc(-c3ccccc3)no2)c1` yielded an activity change, less the hit threshold of -17.2%.
`Nc1nnc(SCC(=O)OCc2ccc(F)cc2)s1` was tested, and the activity change, less the hit threshold was -16.7%.
Work on `CC(OC(=O)c1cc2c(s1)CCCCC2)C(=O)NC(N)=O` (stereo unspecified) yielded an activity change, less the hit threshold of -23.7%.
`O=c1[nH]c(SCc2cccc(Cl)c2)nc2ccccc12` was tested, and the activity change, less the hit threshold was -14.1%.
With `Cc1ccc(-n2c(C)cc(C(=O)CN3CCOCC3)c2C)cc1` the activity change, less the hit threshold was -12.8%.
With `Oc1ccc2[nH]cnc2c1CN1CCCCC1` the activity change, less the hit threshold was -16.5%.
`O=c1c(-c2ccccc2)[n+]([O-])c2ccccc2n1O` was tested, and the activity change, less the hit threshold was -16.2%.
Molecule `Nc1cccc2c1C(=O)N(CC(=O)NC13CC4CC(CC(C4)C1)C3)C2=O` has an activity change, less the hit threshold of -18.4%.
Molecule `COCCN1C(=O)C(=O)/C(=C(/O)c2ccc(S(=O)(=O)N3CCOCC3)cc2)C1c1ccc(OC)c(OC)c1` (stereo unspecified) has an activity change, less the hit threshold of -17.7%.
Work on `O=C(COC(=O)c1cccs1)NCCN1C(=O)CSC1=O` yielded an activity change, less the hit threshold of -22%.
`O=C(NC(=S)Nc1cccc(Cl)c1N1CCOCC1)c1cccs1` showed an activity change, less the hit threshold of -17%.
`COC(=O)C1CN(C(=O)COc2ccc(C)c(C)c2)c2ccccc2O1` (stereo unspecified) was tested, and the activity change, less the hit threshold was -18.1%.
Work on `Cc1ccccc1C(=O)c1cn[nH]c1-c1ccccc1O` yielded an activity change, less the hit threshold of -32.5%.
With `Fc1cccc2sc(Nc3nc4c(F)cccc4s3)nc12` the activity change, less the hit threshold was 0.7% (active).
For `CN(C(=O)c1cnccn1)c1nnc(-c2cnccn2)s1`, the activity change, less the hit threshold was -25.3%.
With `O=c1c(C(c2ccc(O)cc2)c2c(O)nc3n(c2=O)CCS3)c(O)nc2n1CCS2` the activity change, less the hit threshold was -11.7%.
`Cc1nnc2ccc(-c3cccc(NC(=O)c4ccc(Cl)nc4)c3)nn12` showed an activity change, less the hit threshold of -16.1%.
With `CCOC(=O)C(=CNc1cc(C)nn1C(C)(C)C)C(=O)OCC` the activity change, less the hit threshold was -8.9%.
`Cc1ccc(C(=O)CC(=O)c2ccc(C)cc2O)cc1` showed an activity change, less the hit threshold of -9.3%.
In the case of `CCn1ncc(Cl)c1C(=O)NC(=S)Nc1ccccc1Br`, the activity change, less the hit threshold is reported as 29.9% (active).
With `O=C(NC(=S)Nc1nc2ccc(F)cc2s1)c1ccco1` the activity change, less the hit threshold was 59.7% (active).
For `O=[N+]([O-])c1ccccc1OCCNCc1ccccc1`, the activity change, less the hit threshold was -14.6%.
`Cc1ccc2cc(CN(CCCN(C)C)C(=S)NCc3ccccc3)c(=O)[nH]c2c1C` showed an activity change, less the hit threshold of -23.9%.
Molecule `CC(=O)c1n[nH]nc1NC(=O)c1ccccc1` has an activity change, less the hit threshold of -9.7%.
`CC(C)(C)c1ccc(C(=O)NC(=S)N2CCCC2)cc1` showed an activity change, less the hit threshold of -7.6%.
In the case of `Cc1cc(C)c(-c2cc(NC(=O)COC(=O)c3ccc(NC(=O)CC#N)cc3)n(-c3ccccc3)n2)cc1C`, the activity change, less the hit threshold is reported as -22.1%.
`CCCNC(=O)N(C)c1nncnc1C(=O)NC` was tested, and the activity change, less the hit threshold was -17.3%.
In the case of `O=C(Cn1nnc(-c2cccc(C(F)(F)F)c2)n1)N1CCCCCC1`, the activity change, less the hit threshold is reported as 13.3% (active).
For `c1ccc(SSc2ccccn2)nc1`, the activity change, less the hit threshold was -14%.
`CC(C)Sc1nc2ccccc2n2cnnc12` gave an activity change, less the hit threshold of -12.8%.
In the case of `COc1ccc(C(=O)CSc2nnc3ccc(-c4ccccn4)nn23)cc1`, the activity change, less the hit threshold is reported as -17.4%.
`Cc1ccc(NC2=CC(=O)OC(C)C2)cc1` (stereo unspecified) was tested, and the activity change, less the hit threshold was -17.3%.
In the case of `Cc1ccc(-c2nnn(CC(=O)N(CC3CCCO3)C(C(=O)NC3CCCC3)c3ccc(O)cc3)n2)o1` (stereo unspecified), the activity change, less the hit threshold is reported as -15.8%.
In the case of `CCCCCCCCCCn1c2c(c(=N)c3c1CCC3)CCC2`, the activity change, less the hit threshold is reported as 26.3% (active).
Work on `CCOc1cc(C(=O)NC)cc(OCC)c1OCC` yielded an activity change, less the hit threshold of -15.9%.
`CN(C)c1ccc(N=Nc2ccc(C(=O)O)cc2)cc1` was tested, and the activity change, less the hit threshold was -18.5%.
For `O=C(O)CSc1nc2ccccc2nc1Cc1ccccc1F`, the activity change, less the hit threshold was 1.3% (active).
For `O=C(CN1C(=O)S/C(=C\c2cccs2)C1=O)Nc1ccc(C(=O)O)c(O)c1`, the activity change, less the hit threshold was 21.5% (active).
Molecule `CCCN1C(=O)/C(=C/c2ccc3c(c2)OCO3)NC1=S` has an activity change, less the hit threshold of -10.1%.
For `O=C1CN(S(=O)(=O)c2ccccc2)CC(=O)N1CCc1ccccc1`, the activity change, less the hit threshold was -18.7%.
In the case of `CC1CCN(C(=S)NC(=O)c2ccc(C(C)(C)C)cc2)CC1`, the activity change, less the hit threshold is reported as 10.7% (active).
Molecule `CCC(C)(C(=O)NC1CCCC1)N(C(=O)c1ccccn1)c1ccccc1` (stereo unspecified) has an activity change, less the hit threshold of -13%.
In the case of `CCOc1cccc(C(=O)Nc2ccc3[nH]ncc3c2)c1`, the activity change, less the hit threshold is reported as -15.8%.
Work on `CSc1ccccc1C(=O)NCc1ccc(C)cc1` yielded an activity change, less the hit threshold of -15.6%.
For `Cc1ccc(NC(=S)N2CCN(c3ccccc3F)CC2)c(C)c1`, the activity change, less the hit threshold was -10.4%.
`COC(=O)c1sc(NC(=S)NC(=O)c2ccccc2F)nc1C` was tested, and the activity change, less the hit threshold was 11.7% (active).
Molecule `O=C(N/N=C/c1ccc(OC(F)F)cc1)C1=COCCO1` has an activity change, less the hit threshold of -10.9%.
For `O=C(/C=C/c1ccccc1)c1cc(Br)ccc(=O)c1O`, the activity change, less the hit threshold was 15% (active).
In the case of `CC1Cc2ccccc2N1C(=S)NC(=O)C1(C)CC1(Cl)Cl` (stereo unspecified), the activity change, less the hit threshold is reported as 38.1% (active).
`O=C(N=Nc1c(O)[nH]c2ccc([N+](=O)[O-])cc12)c1cc(-c2ccccc2Cl)nc2ccccc12` gave an activity change, less the hit threshold of -10.8%.
Molecule `CCCCNC(=S)N/N=C/C1=CCC2CC1C2(C)C` (stereo unspecified) has an activity change, less the hit threshold of -17.2%.
For `Cc1nnc(NC(=O)CN2CCN(Cc3ccc(F)cc3Cl)CC2)s1`, the activity change, less the hit threshold was -27.8%.
`O=C(c1c(O)c2ccccc2oc1=O)C1CCCCC1` was tested, and the activity change, less the hit threshold was -4.8%.
`CCOC(=O)C(=CNc1ccc(OC)cc1[N+](=O)[O-])C(=O)OCC` showed an activity change, less the hit threshold of -13.9%.
`O=C(NC(=S)Nc1ccccc1N1CCCC1)c1ccc([N+](=O)[O-])cc1` was tested, and the activity change, less the hit threshold was -8.4%.
For `N=c1c2cn[nH]c2nc(SCC(=O)c2ccc(Br)cc2)n1-c1ccc(Br)cc1`, the activity change, less the hit threshold was -23.7%.
Molecule `CN1C(=O)/C(=N/OC(=O)c2ccccc2)c2ccccc21` has an activity change, less the hit threshold of -19.8%.
With `O=C(CN1C(=O)CSCC1=O)Nc1ccc2c(c1)OCO2` the activity change, less the hit threshold was -7.1%.
For `CC(/C=C1\SC(=S)N(c2ccc(C(=O)O)cc2)C1=O)=C\c1ccccc1`, the activity change, less the hit threshold was -20.4%.
In the case of `COc1ccccc1NC1=C(NC(C)=O)C(=O)c2ccccc2C1=O`, the activity change, less the hit threshold is reported as 14.4% (active).
`COc1cc(Cl)cc(C(c2c(C(=O)O)[nH]c3ccccc23)c2c(C(=O)O)[nH]c3ccccc23)c1O` gave an activity change, less the hit threshold of -20.1%.
`COc1ccc(C(=O)O)cc1S(=O)(=O)Nc1cccc(C(F)(F)F)c1` was tested, and the activity change, less the hit threshold was -13.4%.
For `COC(=O)CNC(=S)NC(=O)c1ccc(C(C)(C)C)cc1`, the activity change, less the hit threshold was -13%.
For `Cc1cc(Cl)c(S(=O)(=O)N2CCSCC2)cc1OCC(=O)NC1CCCCC1`, the activity change, less the hit threshold was 57.4% (active).
In the case of `O=C(N/N=C/c1cc(Cl)ccc1O)c1ccccc1Br`, the activity change, less the hit threshold is reported as 6.8% (active).
For `COc1ccc(NC(=O)c2ccc(NC3=NC4CS(=O)(=O)CC4S3)cc2)cc1` (stereo unspecified), the activity change, less the hit threshold was -19.9%.
With `COC(=O)c1ccc(NC(=S)NC(=O)c2c(-c3ccccc3)noc2C)cc1` the activity change, less the hit threshold was -19.6%.
Molecule `O=C(COc1ccc(Br)cc1Br)NC(=S)N1CCCc2ccccc21` has an activity change, less the hit threshold of -16.8%.
With `O=C(NC(=S)N1CCCc2ccccc21)c1ccc(Br)cc1` the activity change, less the hit threshold was 18.2% (active).
With `COCCN1C(=O)c2oc3cc(C)c(C)cc3c(=O)c2C1c1ccc(O)cc1` (stereo unspecified) the activity change, less the hit threshold was -0.6%.
`Cn1c(=O)c2sccc2n(Cc2cccc(Br)c2)c1=O` showed an activity change, less the hit threshold of -20.7%.
`CC(=O)c1c(C)c2c(n1CCN(C)C)CCCC2` was tested, and the activity change, less the hit threshold was -11.1%.
For `CCc1nnc(NC(=O)c2c(C)nn(-c3ccccc3)c2Cl)s1`, the activity change, less the hit threshold was -4.8%.
